Results from the OligoGym collection.

target: ADORA2B; experiment: pooled miR-30 sensor sort-seq; sequence = guide strand; conditions: shRNA
Also: reference of the scale not given here.

Row | Sequence | sensor-assay potency score (higher = more potent)
1 | TTGAAATATACCATGTAGCTCA | 0.0522
2 | TTTATTTTTCCATTGCCTCTAA | 0.2
3 | TTCATTCGTGGTTCCATCCCAG | -0.119
4 | TTTTCCACCATAAACAAGGCAG | -0.459
5 | TTCACAATGAAAACCAGCCGTG | -0.942
6 | AAACTTTTATACCTGAGCGGGA | -0.968
7 | TAGAAGTCAGTGCAGAAGCCCA | -0.856
8 | TTAATGTAGATCACCAGCATTA | -1.17
9 | TTTCCTTGTGAGGTGTAGCTAT | -0.397
10 | TTTGTCAATCCTTGGAGCCTAC | -0.74
11 | TAATCCACACAGTAAAAGCAGC | -1.13
12 | TATACCATGTAGCTCATGGGGA | -0.182
13 | TAGCGGAAGTCTCGGTTCCGGT | -1.62

target: ADRA1D; experiment: as above; conditions: shRNA

Row | Sequence | sensor-assay potency score (higher = more potent)
14 | TTGGTGACGGTCTGCAGGTGGC | -1.18
15 | TTGGCGCGCAGCTGGGTCGTGG | -1.53
16 | TAGTCGGCCAATTCGTAGGCCT | -0.797
17 | TGCTGTAGTCGGCCAATTCGTA | -0.975
18 | TTGCGCTCGGTCATGATGGCTG | -0.179
19 | TAGGGACACAGCCTCCACCTCT | -1.05
20 | TAGTTGGTGACGGTCTGCAGGT | -0.977
21 | TTCAGCTGCGGGAACAAGGAGC | -0.905
22 | AAGAAGAAAGGGAACCAGCAGA | -0.303
23 | TGACAAGCAGGTTACCTGCCAC | -0.511
24 | TACCGGTCCACGGAGATGGTGC | -1.15
25 | TACGGTGGCGCTCAGCAGCAGG | -1.13
26 | TTGGCCGCTTTCTTCTCACGGG | -0.602
27 | ATGCGCAGCACCACCTCGGAGG | -1.52
28 | TACATGACCACGATGACCGCCA | 0.517
29 | TAGAAGGAGCACACGGAGGAGA | -0.379
30 | TACCGCAGAAGCGCTCGTCAGG | -1.24
31 | TAGATGAGCGGGTTCACGCAGC | -0.546
32 | TGAGAGGATGACAAGCAGGTTA | -0.372
33 | TTCACGATGAAATAGTTGGTGA | -0.48
34 | ATAGTTGGTGACGGTCTGCAGG | -1.13
35 | TTCTTCTCACGGGAGAACTTGA | -1.13

target: ADRA2B; experiment: as above; conditions: shRNA

Row | Sequence | sensor-assay potency score (higher = more potent)
36 | TTTATTGATAAAATAGCTCAGA | -0.103
37 | TTGAAATAGTGATTCTGTCTGC | 0.106
38 | TTCCAAATCTAGCAGGTCCATC | -1.43
39 | TTCAGTGAGCTGTTGCAGTAGC | 0.233
40 | TTGGCGATCAGGTAGATGCGCA | -0.201
